# Experimental data: the supplement of paper PMC8728848
# The entries come from a sample that favours the strongest signals as a whole.
# B1: Gal 3 (Homo sapiens), P17931 (protein)
# chain: MADNFSLHDALSGSGNPNPQGWPGAWGNQPAGAGGYPGASYPGAYPGQAPPGAYPGQAPPGAYHGAPGAYPGAPAPGVYPGPPSGPGAYPSSGQPSAPGAYPATGPYGAPAGPLIVPYNLPLPGGVVPRMLITILGTVKPNANILDFQRGNDVAFHFNPRFNENNRRVIVCNTKLDNNWAREERQSVFPFESGKPFKIQVLVEPDHFKVAVNDAHLLQYNHRVKKLNEISKLGISGDIDLTSASYTMI
# Key:
# Experiment in all cases: glycan array binding signal (z-score within array); higher = stronger binding
# Conditions in all cases: glycan notation: IUPAC condensed, linker removed; mutation: G182A
# Fuc(a1-2)Gal(b1-4)GlcNAc = target: Fuc(a1-2)Gal(b1-4)GlcNAc
# In short: (§1)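 Glycan array binding is given as a within-array Z-score, which can be read as non-binding when negative. The arrays, 3228 of them, came from the Consortium for Functional Glycomics database and were retained only where the protein sequence was available. Z-scores were averaged across arrays of the same protein sequence at different concentrations or buffers and across linkers.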
# [1] = target: Fuc(a1-2)Gal(b1-4)GlcNAc(b1-3)Gal(b1-4)GlcNAc(b1-3)Gal(b1-4)GlcNAc
# In short: as §1
# [2] = target: Fuc(a1-2)Gal(b1-4)GlcNAc(b1-3)GalNAc
# In short: as §1
# [3] = target: Fuc(a1-2)[Gal(a1-3)]Gal(b1-4)GlcNAc
# In short: as §1
# [4] = target: Fuc(a1-2)[Gal(a1-3)]Gal(b1-4)GlcNAc(b1-2)Man(a1-3)[Fuc(a1-2)[Gal(a1-3)]Gal(b1-4)GlcNAc(b1-2)Man(a1-6)]Man(b1-4)GlcNAc(b1-4)GlcNAc
# In short: as §1
# [5] = target: Fuc(a1-2)[GalNAc(a1-3)]Gal(b1-4)GlcNAc(b1-2)Man(a1-3)[Fuc(a1-2)[GalNAc(a1-3)]Gal(b1-4)GlcNAc(b1-2)Man(a1-6)]Man(b1-4)GlcNAc(b1-4)GlcNAc
# In short: as §1
# [6] = target: Fuc(a1-2)[GalNAc(a1-3)]Gal(b1-4)GlcNAc(b1-3)Gal(b1-4)GlcNAc(b1-3)Gal(b1-4)GlcNAc
# In short: as §1
# [7] = target: Fuc(a1-3)[Gal(b1-4)]GlcNAc(b1-2)Man(a1-3)[Fuc(a1-3)[Gal(b1-4)]GlcNAc(b1-2)Man(a1-6)]Man(b1-4)GlcNAc(b1-4)GlcNAc
# In short: as §1
# [8] = target: Fuc(a1-3)[Gal(b1-4)]GlcNAc(b1-3)Gal(b1-3)[Fuc(a1-4)]GlcNAc
# In short: as §1
# Gal(a1-3)GalNAc = target: Gal(a1-3)GalNAc
# In short: as §1
# Gal(a1-4)Gal(b1-4)Glc = target: Gal(a1-4)Gal(b1-4)Glc
# In short: as §1
# [9] = target: Gal(b1-3)GalNAc(b1-4)Gal(b1-4)Glc
# In short: as §1
# [10] = target: Gal(b1-4)GlcNAc(b1-2)Man(a1-6)[Man(a1-3)]Man(b1-4)GlcNAc(b1-4)GlcNAc
# In short: as §1
# [11] = target: Gal(b1-4)GlcNAc(b1-3)Gal(b1-4)GlcNAc(b1-3)Gal(b1-4)GlcNAc
# In short: as §1
# [12] = target: Gal(b1-4)GlcNAc(b1-6)Gal(b1-4)GlcNAc
# In short: as §1
# [13] = target: Gal3S(b1-3)[Fuc(a1-4)]GlcNAc
# In short: as §1
# GalNAc(a1-3)Gal = target: GalNAc(a1-3)Gal
# In short: as §1
# [14] = target: GalNAc(b1-3)Gal(a1-6)Gal(b1-4)Glc
# In short: as §1
# [15] = target: GlcNAc(a1-4)Gal(b1-4)GlcNAc(b1-3)Gal(b1-4)GlcNAc(b1-3)Gal(b1-4)GlcNAc
# In short: as §1
# [16] = target: GlcNAc(b1-3)Gal(b1-4)GlcNAc(b1-3)Gal(b1-4)GlcNAc
# In short: as §1
# GlcNAc3Prop(b1-4)GlcNAc = target: GlcNAc3Prop(b1-4)GlcNAc
# In short: as §1
# Man(a1-2)Man(a1-3)Man = target: Man(a1-2)Man(a1-3)Man
# In short: as §1
# [17] = target: Man(a1-2)Man(a1-3)[Man(a1-2)Man(a1-6)]Man
# In short: as §1
# [18] = target: Neu5Ac(a2-3)Gal(b1-3)[Fuc(a1-4)]GlcNAc(b1-3)Gal(b1-3)[Fuc(a1-4)]GlcNAc
# In short: as §1
# [19] = target: Neu5Ac(a2-3)Gal(b1-4)GlcNAc(b1-2)Man(a1-3)[Neu5Ac(a2-6)Gal(b1-4)GlcNAc(b1-2)Man(a1-6)]Man(b1-4)GlcNAc(b1-4)GlcNAc
# In short: as §1
# Neu5Ac(a2-3)GalNAc = target: Neu5Ac(a2-3)GalNAc
# In short: as §1
# Neu5Ac(a2-6)Gal(b1-4)Glc = target: Neu5Ac(a2-6)Gal(b1-4)Glc
# In short: as §1
# [20] = target: Neu5Ac(a2-6)Gal(b1-4)GlcNAc
# In short: as §1
# [21] = target: Neu5Ac(a2-6)Gal(b1-4)GlcNAc(b1-3)GalNAc
# In short: as §1
# [22] = target: Neu5Ac(a2-6)GlcNAc(b1-4)GlcNAc(b1-4)GlcNAc
# In short: as §1
binder,measurement,setting,value
B1,glycan array binding signal (z-score),Fuc(a1-2)Gal(b1-4)GlcNAc,-0.188
same,glycan array binding signal (z-score),[1],5.12
same,glycan array binding signal (z-score),[2],-0.187
same,glycan array binding signal (z-score),[3],1.68
same,glycan array binding signal (z-score),[4],9.17
same,glycan array binding signal (z-score),[5],5.25
same,glycan array binding signal (z-score),[6],6.29
same,glycan array binding signal (z-score),[7],-0.191
same,glycan array binding signal (z-score),[8],-0.188
same,glycan array binding signal (z-score),Gal(a1-3)GalNAc,-0.185
same,glycan array binding signal (z-score),Gal(a1-4)Gal(b1-4)Glc,-0.192
same,glycan array binding signal (z-score),[9],-0.189
same,glycan array binding signal (z-score),[10],-0.197
same,glycan array binding signal (z-score),[11],7.13
same,glycan array binding signal (z-score),[12],-0.196
same,glycan array binding signal (z-score),[13],-0.186
same,glycan array binding signal (z-score),GalNAc(a1-3)Gal,-0.192
same,glycan array binding signal (z-score),[14],-0.19
same,glycan array binding signal (z-score),[15],9.32
same,glycan array binding signal (z-score),[16],4.53
same,glycan array binding signal (z-score),GlcNAc3Prop(b1-4)GlcNAc,-0.182
same,glycan array binding signal (z-score),Man(a1-2)Man(a1-3)Man,-0.189
same,glycan array binding signal (z-score),[17],-0.189
same,glycan array binding signal (z-score),[18],-0.187
same,glycan array binding signal (z-score),[19],-0.168
same,glycan array binding signal (z-score),Neu5Ac(a2-3)GalNAc,-0.192
same,glycan array binding signal (z-score),Neu5Ac(a2-6)Gal(b1-4)Glc,-0.183
same,glycan array binding signal (z-score),[20],-0.177
same,glycan array binding signal (z-score),[21],-0.143
same,glycan array binding signal (z-score),[22],-0.191
